For some assays here: Results with a measured potency or affinity are listed apart.

What all share (design): scale not given: direction of the effect not stated beside the values
The target in assay [1] is Protein translocase subunit SecA (Escherichia coli (strain K12)) (UniProt P10408). The assay can be described thus: Assay to Identify E. coli SecA ATPase Inhibitors. As to conditions: 30 µM. In kind it is functional.
Assay [2] addresses T1, Ubiquitin-activating enzyme e1, putative (Leishmania donovani (strain BPK282A1)) (UniProt E9BSI1).
T1 sequence (whole entry): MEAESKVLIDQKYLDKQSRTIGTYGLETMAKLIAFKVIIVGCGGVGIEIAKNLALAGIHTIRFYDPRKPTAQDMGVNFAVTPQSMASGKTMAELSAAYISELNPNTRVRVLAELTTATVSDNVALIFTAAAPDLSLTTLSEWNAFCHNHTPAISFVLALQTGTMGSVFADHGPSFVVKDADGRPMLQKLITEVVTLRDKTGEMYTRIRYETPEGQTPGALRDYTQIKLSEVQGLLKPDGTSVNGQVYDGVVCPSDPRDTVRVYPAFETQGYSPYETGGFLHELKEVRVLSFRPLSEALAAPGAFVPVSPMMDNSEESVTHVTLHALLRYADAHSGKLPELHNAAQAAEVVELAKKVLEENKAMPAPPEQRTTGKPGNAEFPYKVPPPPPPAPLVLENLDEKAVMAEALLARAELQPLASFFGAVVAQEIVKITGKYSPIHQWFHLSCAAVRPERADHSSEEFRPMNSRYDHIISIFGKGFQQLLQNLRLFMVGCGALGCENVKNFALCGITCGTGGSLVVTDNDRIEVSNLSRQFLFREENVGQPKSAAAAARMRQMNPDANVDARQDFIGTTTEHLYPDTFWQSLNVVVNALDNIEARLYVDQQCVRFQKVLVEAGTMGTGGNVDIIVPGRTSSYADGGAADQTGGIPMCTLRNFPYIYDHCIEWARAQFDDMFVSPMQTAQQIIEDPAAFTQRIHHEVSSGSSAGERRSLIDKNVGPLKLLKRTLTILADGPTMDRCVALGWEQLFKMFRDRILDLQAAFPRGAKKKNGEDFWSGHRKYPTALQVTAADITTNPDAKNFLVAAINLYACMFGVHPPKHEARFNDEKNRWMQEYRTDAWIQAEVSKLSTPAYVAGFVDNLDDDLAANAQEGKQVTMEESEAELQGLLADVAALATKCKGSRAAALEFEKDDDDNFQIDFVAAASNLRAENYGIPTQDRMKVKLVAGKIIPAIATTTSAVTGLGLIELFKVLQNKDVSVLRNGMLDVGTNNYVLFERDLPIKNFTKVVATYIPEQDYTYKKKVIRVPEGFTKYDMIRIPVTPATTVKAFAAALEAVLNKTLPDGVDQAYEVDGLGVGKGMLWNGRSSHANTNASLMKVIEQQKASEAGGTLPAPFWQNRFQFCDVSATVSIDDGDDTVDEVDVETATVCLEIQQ
The assay can be described thus: Leishmania donovani Ubiquitin Activating Enzyme (LdE1). To be noted: 30 µM. The format is functional.

The target in assay [3] is AMP-activated protein kinase, AMPK (Homo sapiens) (UniProt P54646+O43741+P54619+Q9UGJ0+Q9Y478+Q13131+Q9UGI9). The assay can be described thus: AMP-dependent Kinase enzyme assay. An in vitro enzyme assay that detects ADP turnover that is directly proportional to AMPK activity. This uses naive AMPK that is activated during the assay with MK-8722. In kind it is functional. To be noted: 30 µM.

For assay [4], the target named is Sialic acid-binding Ig-like lectin 9 (Homo sapiens) (UniProt Q9Y336). The assay can be described thus: Hs-Siglec9 ALPHAscreen SOP 20170721. As to conditions: 10 µM.
Sequence of Sialic acid-binding Ig-like lectin 9 (Homo sapiens) (Q9Y336 whole entry): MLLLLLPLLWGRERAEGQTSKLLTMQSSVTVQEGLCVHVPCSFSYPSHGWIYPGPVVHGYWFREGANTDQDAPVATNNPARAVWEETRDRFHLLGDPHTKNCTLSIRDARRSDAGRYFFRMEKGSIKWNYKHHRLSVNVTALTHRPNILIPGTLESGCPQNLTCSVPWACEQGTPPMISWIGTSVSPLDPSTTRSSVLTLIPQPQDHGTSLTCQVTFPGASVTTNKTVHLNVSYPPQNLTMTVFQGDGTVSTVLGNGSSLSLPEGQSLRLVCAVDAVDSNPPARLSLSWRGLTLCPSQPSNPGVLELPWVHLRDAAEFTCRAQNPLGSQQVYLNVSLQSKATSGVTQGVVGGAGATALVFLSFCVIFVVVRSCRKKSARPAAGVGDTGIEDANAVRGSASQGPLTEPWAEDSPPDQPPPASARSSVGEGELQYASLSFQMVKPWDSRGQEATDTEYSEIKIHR
For another assay, the system named is Trypanosoma cruzi. The assay can be described thus: Trypanosoma cruzi phosphomannomutase and mannose-1-phosphate guanylyltransferase assay. The format is functional. To be noted: 10 µM.
In assay [5] the target is T2, Arginase-2, mitochondrial (Homo sapiens) (UniProt P78540).
T2 sequence (whole entry): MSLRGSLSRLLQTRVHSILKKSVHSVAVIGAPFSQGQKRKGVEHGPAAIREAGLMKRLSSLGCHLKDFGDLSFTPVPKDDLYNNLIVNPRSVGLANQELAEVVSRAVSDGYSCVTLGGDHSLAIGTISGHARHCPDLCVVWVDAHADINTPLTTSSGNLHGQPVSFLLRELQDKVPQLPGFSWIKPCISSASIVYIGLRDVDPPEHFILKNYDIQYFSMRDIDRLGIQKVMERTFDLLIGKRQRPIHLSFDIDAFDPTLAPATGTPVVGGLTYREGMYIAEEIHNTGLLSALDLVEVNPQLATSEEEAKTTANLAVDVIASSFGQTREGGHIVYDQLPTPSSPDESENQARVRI
The assay can be described thus: in vitro enzyme assay to detect the production of urea directly proportional to the activity of Arginase II. Note: in the data most compounds retested in dose-response had high values. The format is functional. As to conditions: 33.3 µM.

In assay [6] the target is T3, Proteasome subunit beta (Trypanosoma cruzi) (UniProt O96673).
T3 sequence (whole entry): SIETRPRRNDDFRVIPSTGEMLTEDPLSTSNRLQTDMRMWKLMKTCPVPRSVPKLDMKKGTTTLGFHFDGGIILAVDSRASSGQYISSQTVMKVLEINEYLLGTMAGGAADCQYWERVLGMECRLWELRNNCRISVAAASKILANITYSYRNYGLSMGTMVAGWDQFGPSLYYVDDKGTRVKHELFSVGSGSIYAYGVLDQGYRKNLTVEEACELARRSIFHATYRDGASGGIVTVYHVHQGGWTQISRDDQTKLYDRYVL
The assay can be described thus: Trypanosoma cruzi proteasome chymotrypsin-like activity (TcProtChymo) assay. Note: in the data most compounds retested in dose-response had high values. The format is functional. As to conditions: 9.37 µM.

The species named for the next assay is Homo sapiens. The assay can be described thus: To identify inhibition of the IFN signalling (Jak-Stat) pathway via expression of an eGFP reporter gene under the control of an IFN-stimulated response element (ISRE) containing MxA promoter. In kind it is functional. As to conditions: 30 µM. (In general: Reporter assays use an easily measured gene product as a stand-in for the process of interest.)

Assay [7] concerns the target T4, Tyrosyl-tRNA synthetase, putative (Trypanosoma cruzi (strain CL Brener)) (UniProt Q4DSP6).
T4 sequence (whole entry): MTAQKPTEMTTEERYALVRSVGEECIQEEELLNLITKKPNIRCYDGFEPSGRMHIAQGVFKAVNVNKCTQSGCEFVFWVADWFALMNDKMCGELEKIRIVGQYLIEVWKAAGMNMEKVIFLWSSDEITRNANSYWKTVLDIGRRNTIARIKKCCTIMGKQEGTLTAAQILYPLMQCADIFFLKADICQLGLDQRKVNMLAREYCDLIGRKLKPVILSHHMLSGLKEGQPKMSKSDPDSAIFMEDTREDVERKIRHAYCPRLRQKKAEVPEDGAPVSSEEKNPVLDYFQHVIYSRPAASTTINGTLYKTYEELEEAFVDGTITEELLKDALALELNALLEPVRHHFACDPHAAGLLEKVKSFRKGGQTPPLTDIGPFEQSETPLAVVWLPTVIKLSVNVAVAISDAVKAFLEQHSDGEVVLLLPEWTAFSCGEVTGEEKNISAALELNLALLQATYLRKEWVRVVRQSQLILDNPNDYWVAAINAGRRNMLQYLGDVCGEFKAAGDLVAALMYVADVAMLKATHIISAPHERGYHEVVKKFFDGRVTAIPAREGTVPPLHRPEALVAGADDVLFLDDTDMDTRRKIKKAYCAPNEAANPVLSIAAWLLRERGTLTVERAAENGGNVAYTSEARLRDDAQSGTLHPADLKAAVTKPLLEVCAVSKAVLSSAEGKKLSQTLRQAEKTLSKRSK
The assay can be described thus: Trypanosoma cruzi tyrosyl tRNA synthetase (TcYRS) _High Tyrosine SOP. Note: in the data most compounds retested in dose-response had high values. In kind it is functional. As to conditions: 30 µM.

Assay [8] addresses T4, Tyrosyl-tRNA synthetase, putative (Trypanosoma cruzi (strain CL Brener)). The assay can be described thus: Trypanosoma cruzi tyrosyl tRNA synthetase (TcYRS) SOP. To be noted: 30 µM. In kind it is functional.
The target in assay [9] is Chromo domain-containing protein 1 (Saccharomyces cerevisiae (strain ATCC 204508 / S288c) (Baker's yeast)) (UniProt P32657). The assay can be described thus: ScCHD-1 Enzyme Inhibition Assay. Note: in the data most compounds retested in dose-response had high values. In kind it is functional. As to conditions: 30 µM.
Sequence of Chromo domain-containing protein 1 (Saccharomyces cerevisiae (strain ATCC 204508 / S288c) (Baker's yeast)) (P32657 whole entry, the tested form may be a part): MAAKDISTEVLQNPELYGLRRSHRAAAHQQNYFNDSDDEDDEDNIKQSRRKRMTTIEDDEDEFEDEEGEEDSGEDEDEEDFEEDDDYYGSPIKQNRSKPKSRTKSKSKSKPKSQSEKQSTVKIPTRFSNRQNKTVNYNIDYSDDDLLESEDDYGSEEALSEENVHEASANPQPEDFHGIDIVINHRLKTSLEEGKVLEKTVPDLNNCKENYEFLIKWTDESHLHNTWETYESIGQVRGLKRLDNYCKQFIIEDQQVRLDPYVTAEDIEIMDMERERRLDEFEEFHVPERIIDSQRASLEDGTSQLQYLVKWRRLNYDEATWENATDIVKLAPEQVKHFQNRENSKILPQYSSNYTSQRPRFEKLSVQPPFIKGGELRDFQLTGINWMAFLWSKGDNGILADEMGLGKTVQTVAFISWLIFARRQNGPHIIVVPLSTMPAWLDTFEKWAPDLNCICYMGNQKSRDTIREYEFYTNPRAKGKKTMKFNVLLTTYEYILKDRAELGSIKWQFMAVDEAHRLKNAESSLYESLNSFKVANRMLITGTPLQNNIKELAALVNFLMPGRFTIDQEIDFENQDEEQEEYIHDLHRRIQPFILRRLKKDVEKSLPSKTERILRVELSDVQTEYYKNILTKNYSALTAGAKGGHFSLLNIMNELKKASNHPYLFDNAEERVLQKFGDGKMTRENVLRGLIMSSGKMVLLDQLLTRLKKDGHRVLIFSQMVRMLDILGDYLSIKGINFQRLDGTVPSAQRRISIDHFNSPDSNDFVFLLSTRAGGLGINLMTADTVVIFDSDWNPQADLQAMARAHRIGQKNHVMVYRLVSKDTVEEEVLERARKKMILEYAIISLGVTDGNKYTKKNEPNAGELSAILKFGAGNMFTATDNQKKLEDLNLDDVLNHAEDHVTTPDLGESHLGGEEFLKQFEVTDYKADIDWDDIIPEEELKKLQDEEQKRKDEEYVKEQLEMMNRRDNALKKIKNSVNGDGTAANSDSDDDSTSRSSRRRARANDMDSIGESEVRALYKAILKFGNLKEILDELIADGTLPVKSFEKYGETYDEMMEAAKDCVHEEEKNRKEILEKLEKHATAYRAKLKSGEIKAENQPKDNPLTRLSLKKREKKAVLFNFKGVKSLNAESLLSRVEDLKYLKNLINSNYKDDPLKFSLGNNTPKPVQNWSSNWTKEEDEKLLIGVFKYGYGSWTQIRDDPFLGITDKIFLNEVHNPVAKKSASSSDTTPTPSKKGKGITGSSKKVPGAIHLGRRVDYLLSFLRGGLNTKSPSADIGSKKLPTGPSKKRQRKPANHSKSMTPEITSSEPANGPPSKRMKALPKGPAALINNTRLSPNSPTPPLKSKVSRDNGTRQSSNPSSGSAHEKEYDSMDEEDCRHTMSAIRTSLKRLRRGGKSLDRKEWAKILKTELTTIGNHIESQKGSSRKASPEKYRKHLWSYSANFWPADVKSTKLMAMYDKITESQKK

Sequence of Protein translocase subunit SecA (Escherichia coli (strain K12)) (P10408 whole entry): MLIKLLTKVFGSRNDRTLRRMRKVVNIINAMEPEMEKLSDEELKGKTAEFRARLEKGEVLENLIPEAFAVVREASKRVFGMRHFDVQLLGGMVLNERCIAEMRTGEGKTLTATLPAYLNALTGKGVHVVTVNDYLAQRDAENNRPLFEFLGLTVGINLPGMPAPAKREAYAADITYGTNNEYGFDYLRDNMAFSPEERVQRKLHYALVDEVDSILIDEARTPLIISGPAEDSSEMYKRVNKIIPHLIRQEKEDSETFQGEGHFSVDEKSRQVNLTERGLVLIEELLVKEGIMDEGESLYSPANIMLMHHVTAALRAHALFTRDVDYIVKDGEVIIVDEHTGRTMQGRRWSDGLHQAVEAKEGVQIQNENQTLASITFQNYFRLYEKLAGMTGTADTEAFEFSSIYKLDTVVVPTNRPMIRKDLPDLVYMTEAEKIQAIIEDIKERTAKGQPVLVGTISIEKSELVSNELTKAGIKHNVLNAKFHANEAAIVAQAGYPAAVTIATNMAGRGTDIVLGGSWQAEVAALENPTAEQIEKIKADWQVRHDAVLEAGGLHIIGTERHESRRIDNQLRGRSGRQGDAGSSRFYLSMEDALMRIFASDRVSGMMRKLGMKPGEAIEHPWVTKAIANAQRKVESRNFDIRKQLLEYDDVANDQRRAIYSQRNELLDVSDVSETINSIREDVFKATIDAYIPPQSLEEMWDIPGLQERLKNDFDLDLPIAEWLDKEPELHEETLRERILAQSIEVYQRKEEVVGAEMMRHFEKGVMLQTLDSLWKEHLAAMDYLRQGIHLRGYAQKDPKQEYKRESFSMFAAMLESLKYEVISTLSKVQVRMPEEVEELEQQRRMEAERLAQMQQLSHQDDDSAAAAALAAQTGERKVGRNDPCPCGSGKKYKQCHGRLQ

In the case of `CN(CC1(O)CCCCC1)C1CCCN(Cc2noc(C3CC3)n2)C1` (stereo not given), the Percent Effect in assay [1] is -0.786%; in [2], 26.3%; in assay [3] it was -8.18%; in assay [4], -11.1%; in the assay on Trypanosoma cruzi it was -3.46%; in assay [5] it was -1.08%. Moreover, the Percent Effect in assay [6] is 10.9%; in the assay listed under Homo sapiens it was 10.4%; in assay [7], 4.43%; in assay [8] it was 13.6%; in assay [9], -3.04%.

Turning to `COCc1nc(C(=O)N2CCCCC2Cn2cccn2)cs1` (stereo not given), the Percent Effect was -1.64% in assay [1]; -7.89% in [2]; -1.7% in assay [3]; -2.08% in assay [4]; 6.82% in the assay with Trypanosoma cruzi; -3.24% in [5]. Further, the Percent Effect in assay [6] was -0.761%; in the assay filed under Homo sapiens, -20.6%; in [7], 0.493%; in assay [8] it was 3.7%; in assay [9], 3.28%.

In the case of `CCn1c(=O)nc2n1C(=O)N(c1cccc(Cl)c1)C2`, the Percent Effect was -5.8% in assay [1]; 6.67% in assay [2]; -1.98% in assay [3]; -4.32% in assay [4]; -0.786% with Trypanosoma cruzi; 2.29% in [5]. Also, the Percent Effect in [6] was 13.7%; in the assay filed under Homo sapiens, -10.2%; in assay [7], 8.47%; in assay [8], 15.4%; in assay [9], -7.77%.

For the molecule `Cc1cnn(C2CN(Cc3nc(C(C)(C)C)no3)C2)c1`, the Percent Effect was -0.455% in assay [1]; 23.4% in assay [2]; -7.8% in [3]; -0.55% in assay [4]; 3.56% in the assay on Trypanosoma cruzi; 2.49% in assay [5]. In addition, the Percent Effect in assay [6] was 7.09%; in the assay listed under Homo sapiens, 29.8%; in assay [7] it was 8.74%; in assay [8] it was 14.6%; in assay [9], -6.23%.

As to `COCc1ccccc1CNc1nnc(C)c(C)c1C#N`, the Percent Effect is -6.03% in assay [1]; 5.41% in assay [2]; -21.1% in assay [3]; -1.29% in [4]; -1.39% in the assay with Trypanosoma cruzi; 4.62% in assay [5]. The Percent Effect in assay [6] is 17.9%; in the assay listed under Homo sapiens, 30.3%; in assay [7], 4.95%; in assay [8], 6.1%; in [9], -2.15%.

As for `CCCNC(=O)c1cc2c(nc1O)CCC(C)C2` (stereo not given), the Percent Effect in assay [1] is -3.98%; in [2], 14.7%; in assay [3] it was 2.01%; in [4], -2.15%; in the assay on Trypanosoma cruzi, 5.5%; in [5], -13.9%. The Percent Effect is 9.06% in assay [6]; -2.51% in the assay listed under Homo sapiens; 6.35% in assay [7]; 10.3% in [8]; -8.5% in assay [9].

Consider `COC(=O)CCNC(=O)C1CC(=O)N(C2CCCC2)C1` (stereo not given), for which the Percent Effect was -4.42% in assay [1]; -2.7% in assay [2]; -0.395% in assay [3]; -6.64% in [4]; -0.781% in the assay on Trypanosoma cruzi; -2.08% in assay [5]. The Percent Effect was 5.83% in [6]; -6.8% in the assay filed under Homo sapiens; 1.98% in [7]; 6.1% in assay [8]; -2.5% in assay [9].

In the case of `O=C(CCNC(=O)c1ccoc1)Nc1c(F)cccc1F`, the Percent Effect in assay [1] is 0.646%; in assay [2], 18.2%; in assay [3], -4.32%; in [4], 5.34%; in the assay on Trypanosoma cruzi, -2.84%; in [5], 4.42%. Besides, the Percent Effect in assay [6] is 18.8%; in the assay listed under Homo sapiens it was 14%; in [7], 6.67%; in assay [8], 21.2%; in assay [9], -3.32%.

`CN(C)C(=O)[C@H]1C[C@@H]2CCN(C3CCOCC3)C[C@H]2O1`: the Percent Effect in assay [1] is -0.651%; in assay [2] it was 2.67%; in assay [3], -1.32%; in [4], -3.17%; in the assay with Trypanosoma cruzi it was 4.44%; in assay [5], -50.7%. The Percent Effect in [6] is -1.03%; in the assay listed under Homo sapiens, -1.34%; in assay [7] it was -1.04%; in [8], -5%; in assay [9], -4.08%.

`CSCCCN1CCn2nc(CNC(C)=O)cc2C1`: the Percent Effect was -4.2% in [1]; 0% in [2]; 6.86% in [3]; 4.06% in assay [4]; -7.05% in the assay with Trypanosoma cruzi; -0.455% in assay [5]. Moreover, the Percent Effect in [6] is 8.16%; in the assay filed under Homo sapiens, 27.3%; in [7] it was -1.07%; in [8] it was -2.5%; in [9] it was -4.5%.

Source of the values: ChEMBL document CHEMBL3988442, “University of Dundee, Small-Polar-MMV Screening Library” (2021).
